Measurements as given in PubChem BioAssay (Tox21).
Values joined by “and” are separate entries in the source; they are usually repeats but may differ in a detail not shown here. Equal entries are not always repeated. Results filed as inconclusive are left out. The source holds several records for some structures; these can differ, active in one and inactive in another. Active and inactive are the calls of the source. Unless noted, calls follow the shape of the full dose curve.

Key:
[1] = Nuclear factor erythroid 2-related factor 2/antioxidant responsive element (Nrf2/ARE) small molecule agonists: qHTS cell viability counter screen in human keratinocytes (AID 1919968; active = well fitted curve in the direction sought with a large enough effect in the repeat runs; an effect the other way counts as inactive or inconclusive; also: nearly all actives have a fitted effect of over 55% in size; also: potency is read from the fitted curve at half-maximal effect)
In short: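 KeratinoSens cells (HaCaT keratinocytes stably carrying an ARE-luciferase reporter) were seeded at 1,500 cells/well and rested 5 h at 37 C/5% CO2. They were then exposed to compounds in DMSO for 23 h. Viability was read by CellTiter-Fluor fluorescence after 1 h.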

[2] = Nuclear factor erythroid 2-related factor 2/antioxidant responsive element (Nrf2/ARE) small molecule agonists: luciferase reporter gene qHTS assay in human keratinocytes (AID 1919969); also: nearly all actives have a fitted effect of over 35% in size; also: potency is read from the fitted curve at half-maximal effect
[3] = biological target: Gonadotropin-releasing hormone receptor (Homo sapiens) (UniProt P30968); assay: Human gonadotropin-releasing hormone receptor (GnRHR) small molecule agonists, calcium flux assay in GnRHR-HEK293 cells (AID 1920063); also: nearly all actives have a fitted effect of over 35% in size
Sequence of Gonadotropin-releasing hormone receptor (Homo sapiens) (P30968 whole entry, looked up): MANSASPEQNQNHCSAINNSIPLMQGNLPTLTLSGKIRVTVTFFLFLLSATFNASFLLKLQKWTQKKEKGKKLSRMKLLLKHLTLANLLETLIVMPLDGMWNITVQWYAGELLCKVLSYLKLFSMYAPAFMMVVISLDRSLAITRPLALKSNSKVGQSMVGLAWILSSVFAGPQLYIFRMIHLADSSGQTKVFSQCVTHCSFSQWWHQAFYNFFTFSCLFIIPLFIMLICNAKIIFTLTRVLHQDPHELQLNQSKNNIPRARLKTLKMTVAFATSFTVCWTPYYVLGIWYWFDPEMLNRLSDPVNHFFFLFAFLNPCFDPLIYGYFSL
In short: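 HEK293 cells stably expressing human GnRHR were plated 18 h at 37 °C, loaded with calcium dye 1 h at 37 °C, then given compound in agonist mode; fluorescence (Ex/Em 480/540) read kinetically for 3 min at 1 s intervals.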

[4] = biological target: KiSS-1 receptor (Homo sapiens) (UniProt Q969F8); assay: Human kisspeptin (KISS1R) small molecule agonists, calcium flux assay in KISS1R-HEK293 cells (AID 1920064; active = well fitted curve in the direction sought with a large enough effect in the repeat runs; an effect the other way counts as inactive or inconclusive)
Sequence of KiSS-1 receptor (Homo sapiens) (Q969F8 whole entry, looked up): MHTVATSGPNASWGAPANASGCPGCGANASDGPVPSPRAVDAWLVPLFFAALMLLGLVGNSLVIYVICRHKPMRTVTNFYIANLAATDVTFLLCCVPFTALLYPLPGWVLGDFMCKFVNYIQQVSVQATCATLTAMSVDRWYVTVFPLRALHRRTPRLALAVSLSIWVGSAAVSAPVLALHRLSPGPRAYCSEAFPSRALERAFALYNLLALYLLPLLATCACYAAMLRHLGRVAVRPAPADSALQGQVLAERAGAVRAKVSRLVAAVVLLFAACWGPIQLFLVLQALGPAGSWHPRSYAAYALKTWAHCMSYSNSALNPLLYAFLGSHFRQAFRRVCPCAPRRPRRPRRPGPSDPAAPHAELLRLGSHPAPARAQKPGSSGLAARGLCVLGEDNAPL
In short: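 HEK293 cells stably expressing human KISS1R were plated 18 h at 37 °C, loaded with calcium dye for 1 h at 37 °C, then given compound by pin tool. Fluorescence (Ex/Em 480/540) was read kinetically for 3 min.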

[5] = G protein-coupled receptor (GPCR) small molecule agonists, calcium flux assay: HEK293 wild type cell line counter screen (AID 1920065)
In short: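 Cells were plated and cultured 18 h at 37 C/5% CO2, then loaded with calcium dye for 1 h at 37 C. Compounds in DMSO were pin-transferred in agonist mode, and fluorescence (Ex/Em 480/540) was read kinetically for 3 min at 1 s intervals.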

[6] = p53 small molecule agonists, cell-based qHTS assay with human liver microsomes (AID 1963577);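 also: p53 response element beta-lactamase reporter cells with liver microsomes plus NADPH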
In short: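 Steps: plate p53RE-bla cells, incubate 5 h at 37 C; add compound in DMSO; add microsomes (0.5 mg/mL final) and NADPH (0.5 mg/mL final); incubate 16 h at 37 C; add LiveBLAzer, 2 h RT; read fluorescence.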

[7] = p53 small molecule agonists, cell-based qHTS assay with rat liver microsomes (AID 1963578)
In short: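 Metabolic activation is supplied by rat liver microsomes with NADPH (each 0.5 mg/mL final). p53RE-bla cells incubate with compound 16 h at 37 C; reporter activity is measured by LiveBLAzer fluorescence.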

[8] = p53 small molecule agonists, cell-based qHTS assay with human liver microsomes: qHTS cell viability counter screen (AID 1963579); also: nearly all actives have a fitted effect of over 45% in size
In short: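 After the 460/530 nm beta-lactamase read, CellTiter-Glo was added to the same wells and luminescence measured after 30 min at room temperature, giving viability of p53RE-bla cells treated 16 h with compounds plus microsomes and NADPH.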

[9] = p53 small molecule agonists, cell-based qHTS assay with rat liver microsomes: qHTS cell viability counter screen (AID 1963580); also: nearly all actives have a fitted effect of over 45% in size
In short: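 p53RE-bla HCT-116 cells (4,000/well) rested 5 h at 37 C, then given Tox21 compounds in DMSO with rat liver microsomes (0.5 mg/mL final) plus NADPH (0.5 mg/mL final) for 16 h at 37 C. Viability read by CellTiter-Glo luminescence after 30 min at room temperature.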

[10] = biological target: 5-hydroxytryptamine receptor 2A (Homo sapiens) (UniProt P28223); assay: 5-hydroxytryptamine receptor 2A (HTR2A) small molecule antagonists, cell-based qHTS assay (AID 1963586); also: nearly all actives have a fitted effect of over 45% in size
Sequence of 5-hydroxytryptamine receptor 2A (Homo sapiens) (P28223 whole entry, looked up): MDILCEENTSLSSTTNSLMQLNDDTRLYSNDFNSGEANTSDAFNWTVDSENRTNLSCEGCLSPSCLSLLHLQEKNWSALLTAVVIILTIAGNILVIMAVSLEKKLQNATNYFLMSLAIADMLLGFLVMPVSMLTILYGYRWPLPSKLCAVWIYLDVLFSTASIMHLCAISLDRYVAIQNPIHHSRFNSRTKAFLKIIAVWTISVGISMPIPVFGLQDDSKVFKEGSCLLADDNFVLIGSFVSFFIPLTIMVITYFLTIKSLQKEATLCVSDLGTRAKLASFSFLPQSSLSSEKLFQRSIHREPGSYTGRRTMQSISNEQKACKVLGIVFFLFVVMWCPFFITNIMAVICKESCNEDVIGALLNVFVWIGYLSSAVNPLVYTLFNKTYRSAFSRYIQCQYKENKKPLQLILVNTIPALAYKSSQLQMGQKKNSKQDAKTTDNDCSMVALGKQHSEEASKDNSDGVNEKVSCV
In short: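 Antagonist-mode intracellular calcium assay: DOI (4 nM) added after 5 min compound pre-incubation at room temperature to dye-loaded HTR2A-CHO cells. Fluorescence followed for 3 min, sampled every second.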

[11] = biological target: 5-hydroxytryptamine receptor 2A (Homo sapiens) (UniProt P28223); assay: 5-hydroxytryptamine receptor 2A (HTR2A) small molecule agonists, cell-based qHTS assay (AID 1963587); also: nearly all actives have a fitted effect of over 30% in size; also: potency is read from the fitted curve at half-maximal effect
In short: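 HTR2A-CHO cells, plated 18 h at 37 C/5% CO2, dye-loaded 1 h at 37 C; compounds in DMSO added by pin tool (agonist mode). Intracellular calcium flux read as kinetic fluorescence on FDSS over 2 min at 1 s intervals.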

[12] = biological target: Muscarinic acetylcholine receptor M1 (Homo sapiens) (UniProt P11229); assay: Cholinergic receptor muscarinic 1 (CHRM1) small molecule antagonists, cell-based qHTS assay (AID 1963588); also: nearly all actives have a fitted effect of over 40% in size; also: potency is read from the fitted curve at half-maximal effect
Sequence of Muscarinic acetylcholine receptor M1 (Homo sapiens) (P11229 whole entry, looked up): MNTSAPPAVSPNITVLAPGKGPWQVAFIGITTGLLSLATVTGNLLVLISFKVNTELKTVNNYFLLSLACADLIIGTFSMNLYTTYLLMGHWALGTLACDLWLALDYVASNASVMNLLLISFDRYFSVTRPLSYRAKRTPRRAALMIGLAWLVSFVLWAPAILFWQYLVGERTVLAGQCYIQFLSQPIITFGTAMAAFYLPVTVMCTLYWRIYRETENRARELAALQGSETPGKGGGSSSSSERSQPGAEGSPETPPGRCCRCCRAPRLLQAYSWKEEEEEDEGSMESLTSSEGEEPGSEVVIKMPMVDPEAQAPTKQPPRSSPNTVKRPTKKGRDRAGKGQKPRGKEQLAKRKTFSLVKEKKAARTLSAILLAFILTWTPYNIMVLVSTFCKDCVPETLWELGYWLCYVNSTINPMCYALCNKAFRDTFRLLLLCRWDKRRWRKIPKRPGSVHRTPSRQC
In short: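 CHRM1-CHO calcium-flux assay, antagonist mode. Cells were seeded 18 h, dye-loaded 1 h at 37 C and given compound for 5 min at RT, then acetylcholine was added at 50nM. FDSS fluorescence was read 3 min; 15 concentrations, three runs.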

[13] = biological target: Muscarinic acetylcholine receptor M1 (Homo sapiens) (UniProt P11229); assay: Cholinergic receptor muscarinic 1 (CHRM1) small molecule agonists, cell-based qHTS assay (AID 1963589); also: nearly all actives have a fitted effect of over 35% in size
In short: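 CHO cells stably expressing human CHRM1, seeded 18 h at 37 C/5% CO2, dye-loaded 1 h at 37 C, then given compound in agonist mode; intracellular calcium fluorescence read kinetically at 1 s intervals. Fifteen concentrations, three independent runs.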

[14] = biological target: Beta-2 adrenergic receptor (Homo sapiens) (UniProt P07550); assay: Adrenergic beta2 receptor (ADRB2) small molecule antagonists, cell-based qHTS assay (AID 1963592); also: nearly all actives have a fitted effect of over 50% in size; also: potency is read from the fitted curve at half-maximal effect
Sequence of Beta-2 adrenergic receptor (Homo sapiens) (P07550 whole entry, looked up): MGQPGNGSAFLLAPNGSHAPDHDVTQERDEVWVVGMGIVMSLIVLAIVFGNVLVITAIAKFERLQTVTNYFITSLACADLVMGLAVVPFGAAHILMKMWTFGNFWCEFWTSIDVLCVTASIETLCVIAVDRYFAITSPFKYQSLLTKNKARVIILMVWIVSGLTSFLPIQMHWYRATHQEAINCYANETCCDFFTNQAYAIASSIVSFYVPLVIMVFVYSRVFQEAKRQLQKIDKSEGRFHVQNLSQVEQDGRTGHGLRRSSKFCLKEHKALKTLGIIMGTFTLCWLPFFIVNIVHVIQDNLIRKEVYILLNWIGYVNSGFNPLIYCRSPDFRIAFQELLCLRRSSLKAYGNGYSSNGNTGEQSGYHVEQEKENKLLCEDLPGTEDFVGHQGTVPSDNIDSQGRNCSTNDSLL
In short: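 Cells (CHO, stable ADRB2 overexpression) incubated 18-20hr at 37C; compounds added from DMSO; agonist mix (1nM isoproterenol, 100uM IBMX, 25uM Ro-20-1724) added; 0.5hr RT; d2-cAMP and anti-cAMP-cryptate added; 1hr RT; 665/615 nm read.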

[15] = biological target: Beta-2 adrenergic receptor (Homo sapiens) (UniProt P07550); assay: Adrenergic beta2 receptor (ADRB2) small molecule agonists, cell-based qHTS assay (AID 1963593);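 also: CHO cells stably overexpressing human ADRB2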
In short: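 CHO cells stably over-expressing ADRB2 were plated overnight at 37C, then dosed with compounds plus a stimulation mix containing 100uM IBMX and 25uM Ro-20-1724 for 0.5hr at room temperature. cAMP was measured by HTRF competition, 1hr.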

[16] = biological target: D(2) dopamine receptor (Homo sapiens) (UniProt P14416); assay: Dopamine D2 receptor (DRD2) small molecule agonists, cell-based qHTS assay (AID 1963594); also: nearly all actives have a fitted effect of over 35% in size
Sequence of D(2) dopamine receptor (Homo sapiens) (P14416 whole entry, looked up): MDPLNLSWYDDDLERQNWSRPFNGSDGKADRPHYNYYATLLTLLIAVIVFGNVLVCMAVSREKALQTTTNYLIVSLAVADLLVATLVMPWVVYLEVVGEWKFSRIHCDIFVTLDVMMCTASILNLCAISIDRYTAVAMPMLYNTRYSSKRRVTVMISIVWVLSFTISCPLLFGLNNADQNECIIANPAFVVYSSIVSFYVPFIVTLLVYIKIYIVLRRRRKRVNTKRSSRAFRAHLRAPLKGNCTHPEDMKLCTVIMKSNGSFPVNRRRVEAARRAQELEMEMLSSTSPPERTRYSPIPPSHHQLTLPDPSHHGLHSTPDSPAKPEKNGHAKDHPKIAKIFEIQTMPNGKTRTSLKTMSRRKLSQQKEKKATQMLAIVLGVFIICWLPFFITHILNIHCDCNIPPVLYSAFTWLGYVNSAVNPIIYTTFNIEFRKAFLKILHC
In short: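 HEK293 cells stably expressing DRD2 were cultured 24 h at 37 C, then given Ro20-1724 (0.1 mM final) and compounds for 10 min at room temperature. NKH477 (200nM) was then added for 30 min. cAMP was read by HTRF.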

[17] = biological target: D(2) dopamine receptor (Homo sapiens) (UniProt P14416); assay: Dopamine D2 receptor (DRD2) small molecule antagonists, cell-based qHTS assay (AID 1963595; active = well fitted inhibition curve with a large enough effect in the signal ratio in the repeat runs, with a control signal flat; the % refers to the signal ratio)
In short: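 Stable D2 receptor HEK293 line, 24 h after seeding. Compound preincubated 10 min, then quinpirole (12 nM) with forskolin analogue NKH477 (200 nM), 30 min, room temperature. Detection by time-resolved FRET of cAMP.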

[18] = p53 small molecule agonists, cell-based qHTS assay: qHTS cell viability counter screen (AID 1963581); also: nearly all actives have a fitted effect of over 45% in size
In short: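 p53RE-bla HCT-116 cells were exposed to compounds for 16 h at 37 C; after the beta-lactamase FRET read in the same wells, CellTiter-Glo was added and luminescence (intracellular ATP) read after 30 min at room temperature.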

[19] = cAMP Responsive Elements (CRE) small molecule agonists, cell-based qHTS assay (AID 1963590)
In short: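 CRE-bla HEK 293T cells in DMEM with 10% dialyzed FBS, NEAA, pyruvate and 25 mM HEPES were plated 18 h at 37 C/5% CO2, then exposed to compounds in DMSO for 3 h before LiveBLAzer B/G FRET substrate addition.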

[20] = cAMP Responsive Elements (CRE) small molecule antagonists, cell-based qHTS assay (AID 1963591; active = well fitted inhibition curve with a large enough effect in the signal ratio in the repeat runs, not every such curve was filed as active; the % refers to the signal ratio)
In short: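 CRE-bla HEK293T cells were plated 18 h at 37 °C/5% CO2, pinned with compound in DMSO, then stimulated with NKH477 at 0.25 uM final for 3 h. LiveBLAzer B/G FRET substrate was added and plates incubated 2 h at room temperature.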

Measured: Potency

N#Cc1nn(-c2c(Cl)cc(C(F)(F)F)cc2Cl)c(N)c1S(=O)C(F)(F)F (stereo not drawn)
active: [1] 61.5 µM
not listed: [18] | [19] | [20]
inactive: all other assays above

CN(C)[C@@H]1C(=O)C(C(N)=O)=C(O)[C@@]2(O)C(=O)C3=C(O)c4c(O)cccc4[C@@](C)(O)[C@H]3C[C@@H]12
not listed: [9] | [11]
inactive: all other assays above

C=CC#N
not listed: [9]
inactive: all other assays above

CC(C)=CC1C(C(=O)OCc2cccc(Oc3ccccc3)c2)C1(C)C (stereo not drawn)
not listed: [10] | [18]
inactive: all other assays above

O=C(Cl)OCc1ccccc1
not listed: [9]
inactive: all other assays above

CCN(CC)C(=O)C(C)Oc1cccc2ccccc12 (stereo not drawn)
not listed: [18]
inactive: all other assays above

COCC(=O)N(c1c(C)cccc1C)N1CCOC1=O
not listed: [11] | [18] | [20]
inactive: all other assays above

CN(C)C(=S)SSC(=S)N(C)C
active: [1] 95.5 nM and 137 nM and 119 nM
inactive and 96.9 nM (active): [2]
inactive and 27.5 µM (active): [11]
not listed: [9] | [15] | [19] | [20]
inactive: all other assays above

NNC(N)=S
active: [1] 16 µM | [2] 21.7 µM
not listed: [9] | [10]
inactive: all other assays above

NCCOS(=O)(=O)O
not listed: [15] | [18] | [20]
inactive: all other assays above

CC[N+]1(CC)CCC(OC(=O)C(O)(c2ccccc2)c2ccccc2)C1 (stereo not drawn)
active: [12] 0.0023 µM
not listed: [9]
inactive: all other assays above

NC(=O)c1cc([N+](=O)[O-])cc([N+](=O)[O-])c1
active: [12] 0.46 µM
not listed: [9]
inactive: all other assays above

O=P(Cl)(Cl)Cl
not listed: [9]
inactive: all other assays above

Cn1cc(-c2ccccc2)c(=O)c(-c2cccc(C(F)(F)F)c2)c1
29.9 µM (active) and inactive: [14]
not listed: [9] | [15]
inactive: all other assays above
